Activity calls are given as the source filed them.

Assay [1] concerns Wnt5a (protein binding on small-molecule microarray). Briefly: Wnt5a binders on small-molecule microarray, primary screen, biophysical, 635/667 nm fluorescence (AID 1142).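 Also: fluorescence read at 667 nm with signal to noise per printed feature.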 The settings on record: 635 nm fluorescence, higher = more signal.
A short description of assay [2]: cell viability in Huh7 cells, primary screen, cytotoxicity control for HCV replication inhibitor project, CellTiter-Glo luminescence, basal, 48 h (AID 1143).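 Also: Huh7 hepatoma cells carrying a hepatitis C replication reporter with no stimulus; test concentration not given here.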 The conditions noted are these: Huh7 HCV replicon, higher = more signal, called active from +8 up or from −8 down.
The nature of assay [3]: CREB reporter modulators without forskolin, primary screen, cell-based, PC12, CRE-LacZ reporter, unstimulated (AID 1145). The conditions noted are these: no forskolin, luminescence, 4.5 h, higher = more signal, called active from +8 up or from −8 down.
Assay [4] is described as follows: CREB reporter modulators under forskolin, primary screen, cell-based, PC12, CRE-LacZ reporter, forskolin-stimulated (AID 1146).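 Also: PC12 cells with 6xCRE LacZ reporter stimulated by forskolin 10 µM; beta-galactosidase reporter signal reflecting CREB driven transcription.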 The settings on record: luminescence, 4.5 h, higher = more signal, called active from +8 up or from −8 down.
In assay [5] the target is Streptavidin (Streptomyces avidinii) (UniProt P22629). The assay is described as follows: streptavidin binders on small-molecule microarray, primary screen, artefact control for SMM compound annotation, biophysical, 635/667 nm fluorescence (AID 1147).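 Also: signal reflects streptavidin binding to arrayed compounds as a control protein.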 The settings on record: streptavidin binding, higher = more signal.
Streptavidin (Streptomyces avidinii), sequence (P22629 whole entry, looked up): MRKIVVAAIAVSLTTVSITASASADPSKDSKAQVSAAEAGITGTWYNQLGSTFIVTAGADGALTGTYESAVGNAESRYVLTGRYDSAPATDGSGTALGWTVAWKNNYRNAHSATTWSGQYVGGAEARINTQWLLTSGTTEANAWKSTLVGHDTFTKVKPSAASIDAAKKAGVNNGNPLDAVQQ
Assay [6] is described as follows: small-molecule binders of probe aInhba, primary screen, biochemical, small-molecule microarray, 635/667 nm fluorescence (AID 1148).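 Also: score merges 667nm spot fluorescence with signal-to-noise for antibody binding to printed compounds.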 The conditions noted are these: higher = more signal.
In assay [7] the target is Torsin-1A (Homo sapiens) (UniProt O14656). Briefly: torsin A binders from cell lysate, primary screen, small-molecule microarray, wild-type, 635/667 nm (AID 1149). The settings on record: COS7 hTOR1A-WT lysate, 635 nm fluorescence, higher = more signal.
Torsin-1A (Homo sapiens), sequence (O14656 whole entry, looked up): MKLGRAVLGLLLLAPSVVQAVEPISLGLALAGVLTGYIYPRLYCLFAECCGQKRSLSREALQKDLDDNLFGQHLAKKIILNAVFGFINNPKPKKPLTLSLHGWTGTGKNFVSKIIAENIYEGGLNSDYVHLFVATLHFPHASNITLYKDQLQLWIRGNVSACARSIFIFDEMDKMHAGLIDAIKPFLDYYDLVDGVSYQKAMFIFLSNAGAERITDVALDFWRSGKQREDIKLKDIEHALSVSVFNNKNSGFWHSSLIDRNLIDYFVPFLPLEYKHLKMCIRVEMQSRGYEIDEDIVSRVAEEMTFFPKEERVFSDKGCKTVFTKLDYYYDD
For assay [8] the target is unchanged. The assay is described as follows: small-molecule binders of mutant TOR1A in lysate, primary screen, cell lysate, small-molecule microarray, COS7 lysate, 635/667 nm fluorescence (AID 1150).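 Also: score pools 667 nm emission and signal to noise measuring lysate protein binding.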 The settings on record: COS7 hTOR1A mutant lysate, 635 nm fluorescence, higher = more signal.
The test system of assay [9] is Sonic hedgehog protein (Shh). The assay is described as follows: small-molecule binders of Shh protein, primary screen, biochemical, small-molecule microarray, 635/667 nm fluorescence (AID 1151).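 Also: Shh protein binding to compounds spotted on small-molecule microarray slides; score combines spot fluorescence intensity with signal-to-noise across triplicate slides.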 The conditions noted are these: small-molecule microarray binding, 635 nm fluorescence; higher = more signal.
Assay [10] is described as follows: E. coli DRC41 culture turbidity changes, primary screen, E. coli filamentation inducer project, strain DRC41, OD650, 48 h (AID 1152).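 Also: E. coli MC1000 strain DRC41 lacking acrAB efflux pump and sulA.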 The settings on record: E. coli DRC41 (acrAB sulA), higher = more signal, called active from +8 up or from −8 down.
A short description of assay [11]: small-molecule binders of probe aLefty1, primary screen, biochemical, small-molecule microarray, 635/667 nm fluorescence (AID 1153).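 Also: score merges spot fluorescence with signal-to-noise ratio from the scanned slide images.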 The settings on record: higher = more signal.
Assay [12] can be described thus: PSAC antagonists in infected red cells, primary screen, cell-based, P. falciparum Indochina, OD700, 1 h (AID 1154). The settings on record: P. falciparum Indochina infected RBC osmotic lysis, higher = more signal, called active from +8 up or from −8 down.
Assay [13] in a line: PSAC antagonists in infected red cells, primary screen, cell-based, P. falciparum Indochina, OD700, 2 h (AID 1155).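 Also: lysis reports solute entry through the parasite surface anion channel PSAC; channel blockers reduce lysis of infected cells.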 The conditions noted are these: P. falciparum Indochina infected erythrocytes, osmotic lysis OD700; higher = more signal, called active from +8 up or from −8 down.
Assay [14] can be described thus: osmotic lysis modulators in infected erythrocytes, primary screen, PSAC antagonist project, cell-based, P. falciparum Indochina, OD700, 3 h (AID 1156). The conditions noted are these: higher = more signal, called active from +8 up or from −8 down.
Assay [15] in a line: PSAC antagonists in infected red cells, primary screen, cell-based, P. falciparum Indochina, OD700, 18 h (AID 1157). The conditions noted are these: P. falciparum Indochina infected erythrocytes, osmotic lysis OD700, 18 h; higher = more signal, called active from +8 up or from −8 down.
Assay [16] can be described thus: modulators of S6 phosphorylation in cells, primary screen, cell-based, A549, cytoblot, luminescence, serum-stimulated (AID 1158).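 Also: serum-stimulated A549 lung adenocarcinoma cells; signal is phosphorylated S6 detected by cytoblot immunostaining with HRP secondary.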 The conditions noted are these: A549 phospho-S6 cytoblot, 5 h, higher = more signal.
Assay [17] has as its target NADPH oxidase 2 (Homo sapiens) (UniProt P04839). The assay is described as follows: NOX2-dependent H2O2 signal modulators, primary screen, NOX inhibitor project, cell-based, HEK293-NOX2, PMA-stimulated, Amplex Red fluorescence (AID 1159). Also: test concentration not given here. The conditions noted are these: 45 min, higher = more signal, called active from +8 up or from −8 down.
Assay [18] deals with NADPH oxidase 4 (Homo sapiens) (UniProt Q9NPH5). The assay is described as follows: NOX4-dependent H2O2 signal modulators, primary screen, NOX inhibitor project, cell-based, HEK293-NOX4, tetracycline-induced, Amplex Red fluorescence (AID 1160). The settings on record: 45 min, higher = more signal, called active from +8 up or from −8 down.
NADPH oxidase 4 (Homo sapiens), sequence (Q9NPH5 whole entry, looked up): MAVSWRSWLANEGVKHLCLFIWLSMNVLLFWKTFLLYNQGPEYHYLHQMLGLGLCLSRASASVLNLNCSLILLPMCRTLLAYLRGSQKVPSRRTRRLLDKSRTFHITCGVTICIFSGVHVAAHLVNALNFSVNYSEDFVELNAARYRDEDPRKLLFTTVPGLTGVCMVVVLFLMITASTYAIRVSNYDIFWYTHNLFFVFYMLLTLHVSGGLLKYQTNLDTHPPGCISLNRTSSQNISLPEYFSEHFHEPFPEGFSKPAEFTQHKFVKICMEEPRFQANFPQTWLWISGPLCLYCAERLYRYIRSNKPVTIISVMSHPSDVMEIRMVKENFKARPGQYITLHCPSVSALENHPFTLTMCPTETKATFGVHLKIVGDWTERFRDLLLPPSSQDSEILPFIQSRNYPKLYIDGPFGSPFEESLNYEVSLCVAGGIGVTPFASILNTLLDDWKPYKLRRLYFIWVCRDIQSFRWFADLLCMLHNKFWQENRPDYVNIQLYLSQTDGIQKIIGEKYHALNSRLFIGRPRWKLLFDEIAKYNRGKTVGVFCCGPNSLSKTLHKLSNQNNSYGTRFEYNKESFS
The target of assay [19] is NADPH oxidase 5 (Homo sapiens) (UniProt Q96PH1). The assay is described as follows: NOX5-dependent H2O2 signal modulators, primary screen, NOX inhibitor project, cell-based, HEK293-NOX5, Amplex Red fluorescence (AID 1161). The settings on record: HEK293-NOX5, ionomycin, 45 min, higher = more signal.
NADPH oxidase 5 (Homo sapiens), sequence (Q96PH1 whole entry, looked up): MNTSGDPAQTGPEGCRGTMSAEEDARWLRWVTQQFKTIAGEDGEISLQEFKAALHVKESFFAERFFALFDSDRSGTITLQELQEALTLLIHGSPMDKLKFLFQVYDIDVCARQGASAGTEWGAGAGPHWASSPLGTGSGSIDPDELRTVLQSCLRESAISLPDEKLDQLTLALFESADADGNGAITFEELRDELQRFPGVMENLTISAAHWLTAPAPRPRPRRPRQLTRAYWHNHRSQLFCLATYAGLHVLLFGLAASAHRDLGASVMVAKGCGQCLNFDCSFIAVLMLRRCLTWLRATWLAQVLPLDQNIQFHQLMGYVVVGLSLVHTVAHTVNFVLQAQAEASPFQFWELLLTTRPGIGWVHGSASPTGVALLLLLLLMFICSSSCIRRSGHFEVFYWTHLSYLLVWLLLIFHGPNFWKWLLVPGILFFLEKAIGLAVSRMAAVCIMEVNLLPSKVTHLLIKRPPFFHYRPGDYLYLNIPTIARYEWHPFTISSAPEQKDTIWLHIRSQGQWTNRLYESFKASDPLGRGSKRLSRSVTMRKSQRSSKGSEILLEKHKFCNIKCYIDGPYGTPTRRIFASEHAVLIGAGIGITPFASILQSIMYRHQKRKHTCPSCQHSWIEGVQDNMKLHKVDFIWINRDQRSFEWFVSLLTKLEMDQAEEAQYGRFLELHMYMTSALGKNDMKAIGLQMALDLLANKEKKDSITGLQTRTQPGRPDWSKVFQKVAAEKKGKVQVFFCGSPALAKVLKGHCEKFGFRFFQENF
Assay [20] in a line: A549 cell viability effects, profiling panel, calcein-AM fluorescence, 48 h, basal (AID 1162). Also: test concentration not given here. The conditions noted are these: higher = more signal.

NADPH oxidase 2 (Homo sapiens), sequence (P04839 whole entry, looked up): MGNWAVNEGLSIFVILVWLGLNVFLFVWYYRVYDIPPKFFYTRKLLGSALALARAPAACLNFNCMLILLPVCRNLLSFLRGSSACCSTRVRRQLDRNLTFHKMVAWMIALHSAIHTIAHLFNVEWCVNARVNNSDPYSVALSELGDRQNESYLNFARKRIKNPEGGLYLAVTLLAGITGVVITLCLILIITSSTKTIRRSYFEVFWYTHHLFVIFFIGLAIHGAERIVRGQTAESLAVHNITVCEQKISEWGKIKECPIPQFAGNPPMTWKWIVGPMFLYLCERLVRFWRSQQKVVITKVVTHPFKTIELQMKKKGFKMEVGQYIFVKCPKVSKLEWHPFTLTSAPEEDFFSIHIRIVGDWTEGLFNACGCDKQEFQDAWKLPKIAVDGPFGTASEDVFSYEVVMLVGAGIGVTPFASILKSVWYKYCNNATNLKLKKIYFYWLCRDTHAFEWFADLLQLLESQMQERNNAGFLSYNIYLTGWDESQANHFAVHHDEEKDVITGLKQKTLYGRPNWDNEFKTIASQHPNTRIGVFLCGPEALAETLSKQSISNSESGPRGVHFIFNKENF

`CC(C)C[C@@H]1NC(=O)[C@@H]2C[C@H](C(=O)NCCCCCNC(=O)CS)[C@H](c3cccc(OCCO)c3)N2C1=O`: the composite z-score in [1] stood at 0.257; in assay [5], 0.811; in assay [6] it was 0.0207; with Torsin-1A (Homo sapiens) [7], 1.31; with Torsin-1A (Homo sapiens) [8], 0.824; in assay [9], 2.03. For the same molecule, the composite z-score in assay [11] is 0.348. The z-score in [2] is -1.59 (inactive); in assay [3], 0.147 (inactive); in [4], -1.09 (inactive); in [10] it was 1.8 (inactive); in assay [12], 3.21 (inactive); in assay [13], -0.422 (inactive). The z-score in [14] is -1.74 (inactive); in assay [15] it was -1.93 (inactive); in assay [16], 0.955; in assay [17], 2.24 (inactive); in assay [18], 0.84 (inactive); in [19], 0.00283. In addition, the z-score in assay [20] was 0.221.

With `NCCCCCCNC(=O)[C@@H]1C[C@@H]2C(=O)N[C@@H](Cc3ccccc3)C(=O)N2[C@@H]1c1ccc(O)cc1`, the composite z-score came out at 0.0167 in assay [1]; 0.91 in [5]; 0.229 in assay [6]; 0.104 with Torsin-1A (Homo sapiens) [7]; 0.416 with Torsin-1A (Homo sapiens) [8]; 0.507 in [9]. Besides, the composite z-score in assay [11] is 0.443. Further, the z-score in assay [2] is -0.136 (inactive); in assay [3], 1.52 (inactive); in assay [4], -1.12 (inactive); in [10] it was 0.717 (inactive); in assay [12], 3.47 (inactive); in [13], 0.374 (inactive). Also, the z-score is -6.59 (inactive) in [14]; 0.276 (inactive) in [15]; -0.118 in [16]; 1.18 (inactive) in assay [17]; 1.3 (inactive) in [18]; 0.846 in assay [19]. In addition, in assay [20], the z-score was 0.987.

In the case of `COCCOC(=O)N1C(=O)[C@@]2(c3cc(C#CCNC(N)=O)ccc31)[C@H](C(=O)NC[C@H](O)c1ccccc1)[C@H]1C(=O)O[C@H](c3ccccc3)[C@H](c3ccccc3)N1[C@@H]2c1ccc(O)cc1`, the composite z-score in assay [1] was 0.226; in [5], 0.0489; in assay [6], -0.128; with Torsin-1A (Homo sapiens) [7] it was 0.397; in the assay with Torsin-1A (Homo sapiens) [8] it was 0.393; in assay [9], 0.746. For the same molecule, in assay [11], the composite z-score was -0.196. For the same molecule, the z-score in assay [2] was -1.19 (inactive); in assay [3], -1.02 (inactive); in assay [4] it was -0.899 (inactive); in assay [10], 2.05 (inactive); in [12], 0.532 (inactive); in [13], -1.33 (inactive). The z-score was 0.527 (inactive) in assay [14]; -1.55 (inactive) in [15]; 1.57 in assay [16]; 1.46 (inactive) in [17]; 0.692 (inactive) in [18]; 0.776 in assay [19]. Moreover, in [20], the z-score is 0.834.

Consider `COc1ccc(C(=O)Nc2cccc(CN3C(=O)[C@@]4(O[C@@H](CCO)[C@H]([Si](C)(C)c5ccc(OC)cc5)[C@H]4C)c4ccccc43)c2)cc1`, for which the composite z-score is 0.143 in assay [1]; 0.182 in assay [5]; -0.0523 in assay [6]; 0.317 with Torsin-1A (Homo sapiens) [7]; 0.478 in the assay with Torsin-1A (Homo sapiens) [8]; 0.626 in assay [9]. In assay [11], this molecule came in with a composite z-score of -0.0082. In addition, the z-score in [2] was -8.03 (active); in assay [3], 4.03 (inactive); in assay [4], -2.29 (inactive); in assay [10] it was 0.677 (inactive); in assay [12], 9.1 (active); in [13] it was 1.27 (inactive). In addition, the z-score in assay [14] is -0.984 (inactive); in assay [15] it was -0.11 (inactive); in assay [16] it was 0.487; in assay [17] it was -6.67 (inactive); in assay [18], -2.83 (inactive); in assay [19], -2.96. Also, the z-score in [20] was -3.95.

As for `C=CCN1C(=O)[C@@]2(O[C@@H](CCO)[C@H]([Si](C)(C)c3ccc(OC)cc3)[C@H]2C)c2cc(N3C(=O)c4cccc5cccc3c45)ccc21`, the composite z-score was -0.1 in assay [1]; 0.168 in [5]; 0.017 in [6]; 0.408 with Torsin-1A (Homo sapiens) [7]; 0.579 in the assay with Torsin-1A (Homo sapiens) [8]; 0.567 in [9]. Also, the composite z-score in [11] was 0.0313. Also, the z-score is -7.95 (inactive) in assay [2]; 22.3 (active) in [3]; -4.22 (inactive) in [4]; 1.29 (inactive) in [10]; 24.5 (active) in assay [12]; 9.43 (active) in assay [13]. Moreover, the z-score in [14] is 0.0469 (inactive); in assay [15], 2.56 (inactive); in [16] it was 0.0438; in assay [17], -0.167 (inactive); in assay [18] it was 0.606 (inactive); in [19], 1.25. For the same molecule, the z-score in assay [20] was -3.04.

The record behind these values is PubChem BioAssay.
